# Hit rate of the full screen: of about 310,000 compounds, about 14,000 (4.5%) showed an effect of 50% or more. The effect is printed as a negative number. Shown is part of a subset that was picked to be rich in strong results.
# Biological target: human ether-à-go-go-related gene (hERG) potassium channel (human, UniProt Q12809)
# Assay: primary screen, population patch clamp on CHO cells stably expressing hERG; higher = less effect of the substance
# 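Further: peak tail current of the secondary pulse compared with the same well before compound.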
# Sequence of human ether-à-go-go-related gene (hERG) potassium channel (Q12809 whole entry, looked up): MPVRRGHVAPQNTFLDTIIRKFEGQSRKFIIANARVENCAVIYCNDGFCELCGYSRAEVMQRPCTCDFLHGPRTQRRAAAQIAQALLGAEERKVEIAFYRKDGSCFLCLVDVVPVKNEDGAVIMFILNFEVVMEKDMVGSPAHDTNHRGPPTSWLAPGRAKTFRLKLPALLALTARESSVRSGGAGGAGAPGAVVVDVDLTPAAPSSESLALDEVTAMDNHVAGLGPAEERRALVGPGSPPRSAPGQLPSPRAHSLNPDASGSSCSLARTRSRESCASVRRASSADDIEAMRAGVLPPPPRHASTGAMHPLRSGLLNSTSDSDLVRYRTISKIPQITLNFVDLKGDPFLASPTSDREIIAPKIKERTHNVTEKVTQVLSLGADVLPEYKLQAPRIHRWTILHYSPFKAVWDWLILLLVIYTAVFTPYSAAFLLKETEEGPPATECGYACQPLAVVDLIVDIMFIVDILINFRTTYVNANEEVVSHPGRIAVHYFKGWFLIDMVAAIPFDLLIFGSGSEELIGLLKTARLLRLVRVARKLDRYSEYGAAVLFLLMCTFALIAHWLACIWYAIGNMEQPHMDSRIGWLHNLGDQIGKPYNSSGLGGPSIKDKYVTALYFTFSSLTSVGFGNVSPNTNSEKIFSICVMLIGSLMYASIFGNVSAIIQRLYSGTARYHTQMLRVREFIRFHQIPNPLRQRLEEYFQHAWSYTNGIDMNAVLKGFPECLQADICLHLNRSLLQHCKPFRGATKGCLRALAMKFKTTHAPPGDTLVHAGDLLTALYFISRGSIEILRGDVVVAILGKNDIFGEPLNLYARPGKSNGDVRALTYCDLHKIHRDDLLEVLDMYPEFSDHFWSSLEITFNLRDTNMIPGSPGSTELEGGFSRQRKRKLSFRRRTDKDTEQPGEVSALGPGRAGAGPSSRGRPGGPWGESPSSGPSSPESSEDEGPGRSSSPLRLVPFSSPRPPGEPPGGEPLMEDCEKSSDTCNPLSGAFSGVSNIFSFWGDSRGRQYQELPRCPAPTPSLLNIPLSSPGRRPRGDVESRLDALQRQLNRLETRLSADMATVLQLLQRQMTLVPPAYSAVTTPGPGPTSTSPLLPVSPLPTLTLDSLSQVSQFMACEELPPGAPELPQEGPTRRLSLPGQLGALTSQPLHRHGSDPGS
row,Compound,"hERG current change (%, negative = inhibition) at 10uM"
1,CCOC(=O)N1CCC(NC(=O)c2cccc3c2C(=O)N(c2ccc(OC)cc2)C3)CC1,-58.3%
2,O=C(NCCC1=CCCCC1)c1ccc([N+](=O)[O-])cc1,-14.9%
3,COC(=O)c1c(C(=O)OC)c(-c2ccc(C)cc2)n2c1CS(=O)C2 (centres unmarked),-53.8%
4,CC(=O)N1CCC(C(=O)NCCOc2ccc(C)cc2)CC1,7.67%
5,Cc1ccccc1N1CCN(C2CCCN(C(=O)c3ccccn3)C2)CC1 (centres unmarked),-9.78%
6,CNC(=O)OCCc1n(C)cc[n+]1C.[I-],13.9%
7,COc1ccccc1NC(=O)C1CCOC1=O (centres unmarked),15.4%
8,CC1CC(C)CN(CCCNC(=O)c2ccc3nc(N4CCCCC4)sc3c2)C1 (centres unmarked),-47.5%
9,CN1CCN(c2ccc(NC(=O)COc3cccc4ccccc34)cc2)CC1,-65.4%
10,CN(C)S(=O)(=O)c1cccc(NC(=O)c2cccc(S(=O)(=O)N3CCc4ccccc43)c2)c1,-4.62%
11,Cc1c(CN2CCC(CO)(CCOc3ccccc3)CC2)c(=O)n(-c2ccccc2)n1C,-5.7%
12,CCOC(=O)C1(c2ccccc2)CCN(CCC(C#N)(c2ccccc2)c2ccccc2)CC1.Cl,-25%
13,CCOC(=O)C1(CCOc2ccccc2)CCN(Cc2ccc(O)c(Cl)c2)CC1,-53%
14,CCC(C)(C)NC(=O)C(OC(=O)c1ccco1)c1ccccc1F (centres unmarked),13.4%
15,O=C(CSc1ccc(Cl)cc1Cl)N1CCC(c2nc3ccccc3s2)CC1,-14.5%
16,COCCCNC(=O)c1ccc(-n2nc(C(F)(F)F)cc2-c2cccs2)cc1,-30.6%
17,CCCC(C)C(=O)Nc1ccc(Cl)cn1 (centres unmarked),-7.45%
18,O=C(CCCn1c(SCC(=O)NC2CCCCC2)nc2ccccc2c1=O)NCC1CCCO1 (centres unmarked),-61.5%
19,CC(C(=O)NC1CCCC1)N1CCN(Cc2ccccc2)CC1 (centres unmarked),28.6%
20,CCCn1c(CN(C)Cc2ccccc2)nc2c1c(=O)n(C)c(=O)n2C,-23.4%
21,Cc1ccc(S(=O)(=O)NNC(=O)c2cnn(-c3ccccc3)c2-n2cccc2)cc1,-15%
22,Cc1sc2ncnc(N3CCC(C(=O)N(C)CC(=O)Nc4ccc(Cl)c(C(F)(F)F)c4)CC3)c2c1C,3.47%

row,Compound,"hERG current change (%, negative = inhibition) at 10uM"
1,CN(C)CCN(C(=O)c1ccc(C(=O)c2ccccc2)cc1)c1nc2cc3c(cc2s1)OCCO3.Cl,-12.4%
2,COc1cccc(C(=O)N2CCN(Cc3cccc(F)c3)CC2)c1.O=C(O)C(=O)O,-7.48%
3,CCCCCNC(=O)c1ccc2c(c1)ncn2-c1ccc(OC)cc1,-64%
4,Cc1nc2ccccc2c(=O)n1-c1ccc(NS(=O)(=O)c2ccccc2)cc1,-26.5%
5,COc1ccccc1CNC(=O)c1ccc(OC(C)C)cc1,17.6%
6,CCOC(=O)C1CCCN(CCC(=O)Nc2ccc(C)cc2)C1.Cl (centres unmarked),-30.4%
7,O=C(CN1CCCCC1)NC(=O)NCc1ccccc1,14.3%
8,COc1ccccc1NC(=O)CSc1nc2ccccc2c(=O)n1CC1CCCO1 (centres unmarked),2.49%
9,CCOC(=O)c1cnc2c(Cl)c(Cl)ccc2c1N1CCN(C)CC1.Cl,-55.5%
10,O=C(CN1CCN(c2cccc(Cl)c2)CC1)Nc1ccc([N+](=O)[O-])cc1C(=O)Nc1ccccc1F,14.4%
11,CN(Cc1ccccc1)C(=O)c1nc2ccccn2c1CNCCCOc1cccnc1,-52.3%
12,O=C(NCC1CCCO1)c1cccs1 (centres unmarked),4.89%
13,CC(=O)C(Sc1nn(C)c(=S)s1)C(=O)Nc1ccccc1 (centres unmarked),3.73%
14,Cc1ccc2c(Cl)c(C(=O)NCC3CCCO3)sc2c1 (centres unmarked),-12.8%
15,CC1CCCCN1C(=O)C1CCN(S(=O)(=O)c2ccc(-n3cnnn3)cc2)CC1 (centres unmarked),-61.5%
16,CC(=O)N1CCN(c2ccc(NC(=O)c3ccc(Br)o3)cc2Cl)CC1,-55.3%
17,COCc1c(C#N)c(NCCc2ccc(F)cc2)nc(C)c1[N+](=O)[O-],1.39%
18,Nc1nc(SCC(=O)NCCCN2CCOCC2)nc2sc3c(c12)CCC3,-9.2%
19,O=C(NCc1ccc2c(c1)OCO2)C1(S(=O)(=O)c2ccccc2)CC1,13.4%
20,O=c1c2c3c(sc2nc2n1CCCCC2)C(O)CCC3 (centres unmarked),3.27%
21,Cc1onc(-c2c(Cl)cccc2Cl)c1C(=O)N1CCc2ccccc21,-19.9%
22,COc1ccc(OCC(=O)N2CCCC(CO)(CCOc3ccccc3)C2)cc1 (centres unmarked),-46.8%

# Reference: paper PMC4336329 (PLoS ONE, 2015)
